# Measurements as given in the supplement of paper PMC3334620.
# Over roughly 33,000 sequences, “E-score (-0.5 to 0.5)” has its median near -0.054; the highest 2% begin near 0.39. Many of the other results were omitted from the sample, so the highest values are more common in it than they were.
# Molecular target: Ylr278c (UniProt Q05854)
# Experiment: PBM E-score (8-mer binding enrichment) (E-score (-0.5 to 0.5)); higher = stronger / more preferred TF binding
# Conditions: protein concentration: 200 nM; construct: GST-DNA-binding domain
# Outline: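 Universal all-10-mer Agilent arrays, double-stranded by primer extension on fresh or once-stripped slides, were probed with about 100-200 nM GST-tagged yeast transcription factors made by PURExpress. Fluorescent anti-GST detected bound protein, and masliner normalised the scans. E-scores from the Universal PBM Analysis Suite were given to each ungapped eight-base word pooled with its reverse complement.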
# UniProt Q05854, sequence (Q05854 whole entry): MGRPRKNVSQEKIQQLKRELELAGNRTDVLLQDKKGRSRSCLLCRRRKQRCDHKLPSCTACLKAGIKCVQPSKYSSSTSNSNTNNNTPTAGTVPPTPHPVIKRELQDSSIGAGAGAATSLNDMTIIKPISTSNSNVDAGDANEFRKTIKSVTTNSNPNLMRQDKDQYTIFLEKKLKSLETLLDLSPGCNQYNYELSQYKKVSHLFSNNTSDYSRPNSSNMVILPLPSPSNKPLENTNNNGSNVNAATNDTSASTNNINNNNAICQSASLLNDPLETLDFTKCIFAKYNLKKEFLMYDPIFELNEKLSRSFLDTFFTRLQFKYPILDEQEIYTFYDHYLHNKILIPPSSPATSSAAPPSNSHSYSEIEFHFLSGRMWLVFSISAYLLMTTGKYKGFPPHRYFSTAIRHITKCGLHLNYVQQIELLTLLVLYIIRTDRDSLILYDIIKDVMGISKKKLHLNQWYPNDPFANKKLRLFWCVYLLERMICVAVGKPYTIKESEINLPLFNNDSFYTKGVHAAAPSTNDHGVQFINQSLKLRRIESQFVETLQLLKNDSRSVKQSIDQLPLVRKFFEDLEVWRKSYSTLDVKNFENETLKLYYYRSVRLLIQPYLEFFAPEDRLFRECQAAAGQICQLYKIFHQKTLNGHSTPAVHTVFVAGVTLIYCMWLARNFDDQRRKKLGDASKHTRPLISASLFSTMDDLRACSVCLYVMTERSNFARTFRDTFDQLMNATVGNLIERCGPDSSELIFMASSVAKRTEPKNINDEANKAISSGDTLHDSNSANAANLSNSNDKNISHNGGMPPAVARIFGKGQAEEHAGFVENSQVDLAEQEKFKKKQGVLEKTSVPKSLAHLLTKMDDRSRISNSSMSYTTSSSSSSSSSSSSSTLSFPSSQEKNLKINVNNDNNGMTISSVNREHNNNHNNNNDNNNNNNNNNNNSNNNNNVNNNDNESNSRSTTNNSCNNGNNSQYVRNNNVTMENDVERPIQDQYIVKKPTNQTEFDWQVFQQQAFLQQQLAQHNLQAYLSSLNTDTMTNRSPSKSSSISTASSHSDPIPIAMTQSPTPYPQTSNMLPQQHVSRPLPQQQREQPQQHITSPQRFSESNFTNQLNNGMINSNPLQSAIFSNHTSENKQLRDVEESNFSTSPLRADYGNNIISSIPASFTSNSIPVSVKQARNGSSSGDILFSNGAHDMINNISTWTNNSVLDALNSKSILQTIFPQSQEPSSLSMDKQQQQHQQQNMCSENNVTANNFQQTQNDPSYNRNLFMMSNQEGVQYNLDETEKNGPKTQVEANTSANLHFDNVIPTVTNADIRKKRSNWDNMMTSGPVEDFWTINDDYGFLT
row,Sequence,PBM E-score
1,AAGGCCCG,0.128
2,CCGGAACA,0.442
3,CTGTCGGC,0.35
4,CCTCCCTC,0.0572
5,GCCGGCAC,0.304
6,CGGGTAAA,0.156
7,CTGAAATC,0.0679
8,AATCGGAC,0.397
9,CGGAGAAG,0.453
10,CGTCCGGC,0.407
11,CACCGAAC,0.102
12,GTCATGAC,0.0612
13,ACTGGTGC,-0.0757
14,AGCTACCC,-0.243
15,AGCCGGCC,0.324
16,CCGTTGTC,0.233
17,TATCGGGA,0.288
18,GACGCTGA,-0.214
19,CGGAGATA,0.483
20,AACTATCC,0.0243
21,AATGGAAT,0.0961
22,CCGCCGTC,0.218
23,ATGTTCCA,-0.162
24,GCCAACGA,-0.181
25,CATCTCCA,0.0295

row,Sequence,PBM E-score
1,AGGACATC,0.0899
2,CGCCAAAC,0.0632
3,CCCCGAGG,0.245
4,CACGTCAC,-0.147
5,CCGCGCGG,0.433
6,ATGTCCGC,0.403
7,GATCTGGC,0.0483
8,AGGAAATC,0.178
9,ACCAGAGT,-0.219
10,ACACCGCC,0.199
11,AACGGAGC,0.309
12,GAGCGGAC,0.321
13,GTGGAGCA,-0.158
14,TATGTTCA,-0.0845
15,GAGCGGCA,0.207
16,AAACTCCT,0.23
17,GCTAAGAA,-0.0627
18,ACTCCACG,0.0682
19,TAGTCATA,-0.145
20,GACTCGGC,0.134
21,CGTTAGAC,-0.0149
22,AAGTCCCT,-0.213
23,CCCTTTCG,0.116
24,AGATCCGA,0.344
25,ATGCTGTA,-0.185

row,Sequence,PBM E-score
1,CCCTTAGA,-0.393
2,ACTCTAAT,-0.121
3,AATATCCC,0.211
4,AATTCCGC,0.456
5,GGGTCGCA,0.139
6,TACATTCA,-0.223
7,CCGATTTA,0.396
8,ATGCGCTC,-0.034
9,TAACCGTA,-0.0936
10,CGGAGGAG,0.417
11,ATTTTGGA,0.168
12,CCAGCTAG,-0.391
13,AAGCCCGT,0.0339
14,AGTCCGTC,0.381
15,GCCGCGCA,0.21
16,ACGACGGA,0.301
17,ACACTCCT,-0.0208
18,TCTGCTCA,-0.298
19,AAATACGG,0.14
20,CACCGAGA,0.034
21,CGGATTCA,0.161
22,GACAATTA,0.0117
23,CGGAGCAA,0.456
24,CGACTCAA,0.0186
25,AGCTTCCG,0.24

row,Sequence,PBM E-score
1,CCTCAAAG,-0.271
2,CTCCGATA,0.462
3,CGGCGGCA,0.281
4,GCGATCCC,0.0902
5,ATTCCCCG,0.375
6,GGAGGTTA,0.101
7,CACTCCAA,0.031
8,AGCGCCAT,-0.199
9,CAACTGCA,-0.174
10,GCCCGACA,0.216
11,CTCTCCAA,0.0897
12,GGAACTCC,0.393
13,GGAACCAC,0.0576
14,AACCTTCA,-0.245
15,AGTCAGCG,0.0403
16,CAGGAAAA,0.00343
17,ATACAGCA,-0.0117
18,GCCCTCAC,-0.226
19,ACGGAGCG,0.396
20,GTCCCGGA,0.439
21,TCTCTACA,-0.211
22,CTCCTATC,-0.0262
23,GAGGAGTA,0.0495
24,CACGGATC,0.242
25,ATACTCCA,-0.0317

row,Sequence,PBM E-score
1,CTGGGTCC,0.0219
2,GTCTACTA,-0.0894
3,CCTTCTGC,-0.136
4,CGCCGAGA,0.304
5,CACCAAAC,-0.119
6,ACTCTCCG,0.405
7,ATTCGCTC,0.0759
8,GACGGCGC,0.169
9,ATCTCTGG,-0.239
10,GCTTGGCA,-0.34
11,AACGGAAG,0.0937
12,CTCGGAGC,0.431
13,CACCCCCG,0.145
14,CCTCGACG,-0.00055
15,CTCCGTGC,0.416
16,ATTATAGC,-0.086
17,ATCCGTCA,0.159
18,GGAATTCC,0.441
19,ACCTTCTA,-0.186
20,GAAACTCC,0.399
21,ACATTCCG,0.332
22,ACCAAGAT,-0.0275
23,CTGATTTC,-0.0243
24,CCGCGCGA,0.216
25,ACTCCGCC,0.475

row,Sequence,PBM E-score
1,AACCCCGC,0.41
2,GCAACACC,0.113
3,AAATGTGA,-0.146
4,CGGACAAA,0.425
5,ATTCCGAG,0.445
6,GACTTTCC,0.137
7,ATATCCGC,0.38
8,ATCCGGTG,0.408
9,CCTAAACG,-0.0312
10,GATTCCGA,0.413
11,AAATCTGT,-0.0526
12,ACTCCCCG,0.338
13,TGCCGGAA,0.435
14,ACGGAGAT,0.465
15,ATTCCGCC,0.418
16,CGATCGGA,0.44
17,GTACTGGA,-0.156
18,CCCGGATC,0.403
19,CGGAGCCG,0.427
20,AGGCGCCG,0.206
21,GATCCGAA,0.33
22,GTCCGGGA,0.38
23,TAATCCGA,0.359
24,GGGGCGTA,0.0266
25,AAAGCGAT,0.0361

row,Sequence,PBM E-score
1,GTTCCGAA,0.373
2,ACCTCCGT,0.383
3,AGGCTTAA,-0.00203
4,ACATCCGG,0.444
5,CCCCGACA,0.301
6,GAAACCAA,0.0455
7,AATCCGCT,0.269
8,GGCGCATA,0.0769
9,AGCATTGC,-0.106
10,AGAGTCGC,-0.14
11,CGGCCACG,-0.0321
12,AGACGCAG,-0.164
13,GGGCGGAA,0.364
14,CAATGGTG,-0.248
15,AATCGGCC,0.24
16,AGAACTCC,0.276
17,CGCGGATC,0.272
18,ATCCGGTA,0.294
19,AGCCCTTA,-0.232
20,GTAAAGAA,-0.0759
21,ATCTCCCG,0.301
22,CAGTCCGA,0.402
